Assay results published in PubChem BioAssay AID686940 (The Scripps Research Institute Molecular Screening Center, 2013).
In all, about 370,000 compounds went through this assay and about 2,600 (0.7%) were called active. This is one part of a sample in which actives are shown more often than they occur. A number with no mark means an inactive call.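 The calls were made as follows: active = inhibition above a per-plate cutoff, mean inhibition of test wells between control levels plus 3 SD (cut at about 38% in these data); inactive = the rest.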

Target: COUP transcription factor 2 (Homo sapiens) (UniProt P24468)
Sequence (P24468 whole entry, looked up): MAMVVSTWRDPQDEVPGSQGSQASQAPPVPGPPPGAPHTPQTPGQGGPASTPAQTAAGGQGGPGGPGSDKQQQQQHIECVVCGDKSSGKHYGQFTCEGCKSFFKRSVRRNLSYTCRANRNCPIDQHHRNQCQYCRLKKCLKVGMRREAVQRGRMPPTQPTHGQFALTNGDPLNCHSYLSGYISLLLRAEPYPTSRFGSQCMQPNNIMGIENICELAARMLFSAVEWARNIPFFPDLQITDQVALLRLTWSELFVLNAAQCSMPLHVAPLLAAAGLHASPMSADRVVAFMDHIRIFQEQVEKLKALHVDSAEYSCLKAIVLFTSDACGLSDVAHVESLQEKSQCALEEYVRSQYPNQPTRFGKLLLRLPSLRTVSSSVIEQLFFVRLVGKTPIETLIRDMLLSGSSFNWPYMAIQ
Assay: COUP-TFII reporter suppression in human cells – cell-based, luciferase reporter, HEK293T, luminescence, primary screen (AID 686940);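 also: cells cotransfected with COUP-TFII expression vector driving the NGFI-A reporter; 0% = median of COUP-TF2 test wells and 100% = reporter-only cells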
Details: HEK293T NGFI-A luciferase reporter, at 8.6 µM, stronger effect = higher value

In order of rising inhibition:
1. CN1CCN(c2ccc(NC(=O)c3ccc4c(c3)OCCO4)cc2Cl)CC1  -69.1%
2. CN(CCO)c1cccc2c1S(=O)(=O)N(Cc1cn(Cc3ccc(C(F)(F)F)cc3)nn1)Cc1ccccc1O2  -35.7%
3. OC[C@@H]1CN(C2CCCC2)C[C@H](n2cnc3c(NC4CCC4)ncnc32)O1  -25.3%
4. CC(=O)Nc1cccc(NC(=O)c2ccc3c(c2)CCN3S(C)(=O)=O)c1  -21%
5. C=CCOc1ccc(C(=O)Nc2ccccc2C(=O)N2CCCC2)cc1  -20.6%
6. C=CCN1C(=O)[C@@H](CC(=O)NCCCCc2ccccc2)[C@]2(C(=O)OCC)CCCCC/C=C/12  -17.9%
7. COC(=O)C[C@@H]1CC[C@H]2[C@@H](COc3ccc(NS(=O)(=O)CC(F)(F)F)cc3C(=O)N2C)O1  -17.9%
8. COc1cc(C(=O)Nc2cc(C(F)(F)F)ccc2N2CCOCC2)ccc1O  -16.6%
9. CN(Cc1cccs1)C(=O)CN1C(=O)c2ccccc2S1(=O)=O  -15.9%
10. C[C@@H]1ON(C)[C@H]2C[C@H]3c4[nH]c5cccc(-c6ccc7c(c6)OCO7)c5c4CCN3C[C@@H]12  -15.3%
11. Cc1ccc(S(=O)(=O)N(C)CC(=O)N2CCc3ccccc32)cc1  -12.3%
12. O=S(=O)(c1ccccc1)N1CCC(c2nc3ccccc3o2)CC1  -11.5%
13. COC[C@@H]1CCCN1c1ccc2c(c1)O[C@H](C)CCN(C1CC1)S2(=O)=O  -10.8%
14. OCCN1CCN(c2ncnc3c2ncn3[C@H]2CN(Cc3ccco3)C[C@@H](CO)O2)CC1  -8.87%
15. COc1ccc([C@H]2OC(=O)C[C@H]2C(=O)N2CCN(c3ccccc3F)CC2)cc1OC  -8.84%
16. CC(C)N1CCCCC(NC(=O)c2ccc3ccccc3c2)C1=O (configuration not stated)  -8.52%
17. CC(C)Nc1ncnc2c1ncn2[C@H]1CN(Cc2ccncc2)C[C@@H](CO)O1  -8.36%
18. CN(c1ccc(C(=O)N2CCc3ccccc3C2)cc1)S(C)(=O)=O  -7.57%
19. CCOC(=O)[C@]12CCCC3=C1N(CCC3)C(=O)[C@@H](CC(=O)NCc1cccs1)C2  -7.47%
20. Cn1ccc(=NC=C(C#N)C#N)c2ccccc21  -6.63%
21. CC(=O)Nc1ccc(C(=O)Nc2cccc(S(=O)(=O)NC3=NCCC3)c2)cc1  -6.18%
22. O=C(CSc1nc2sc3c(c2c(=O)n1-c1ccccc1)CCCC3)NN=Cc1ccc(OCc2ccccc2)cc1  -6.12%
23. Cc1ccc(C)c(NC(=O)CCS(=O)(=O)c2ccccc2)c1  -5.81%
24. COCCn1c(C)cc(C(=O)COC(=O)CNC(=O)c2ccco2)c1C  -5.61%
25. C=CCN(C(=O)[C@@H](CCCC)[C@@H](O)c1ccc(Cl)cc1)c1ccccc1  -5.06%
26. Cc1c(C)c2cc3c4c(oc3c(C)c2oc1=O)CCCC4  -4.7%
27. c1coc(CCNc2ncnc3ccc(-c4ccc5c(c4)OCO5)cc23)c1  -3.64%
28. CCOC(=O)C1CCN(C(=O)C(C)(C)NC(=O)Nc2ccc(F)c(F)c2)CC1  -2.96%
29. Cc1ccccc1CN1CCCCC(NC(=O)c2cccc(C#N)c2)C1=O (configuration not stated)  -2.68%
30. COc1ccc(S[C@]2(C(=O)N(C)C)CC(=O)N(c3ccc(OC)cc3)[C@@H]2c2ccc(OC)cc2)cc1  -1.97%
31. COCCn1c(SCC(=O)Nc2nc(C)cs2)nnc1C(C)C  -1.64%
32. Cc1ccc(N2CC(C(=O)Nc3ccc(S(=O)(=O)N4CCCC4)cc3)CC2=O)cc1C (configuration not stated)  -1.2%
33. CCOC(=O)N1CCN(C(=O)C[C@H]2C[C@@]3(C(=O)OC)C(=C[C@H](C(C)(C)C)O[C@@H]3C)N(Cc3ccc(Cl)cc3Cl)C2=O)CC1  -1.12%
34. COC(=O)[C@H](C(C)C)N(CCc1cn(Cc2ccccc2)nn1)S(=O)(=O)c1ccc(F)cc1Br  -0.51%
35. COc1ccc(CNC(=O)COc2cccnc2[N+](=O)[O-])cc1  0.02%
36. COc1ccc(S(=O)(=O)N2CCCCC2)cc1NC(=O)C1CC(=O)N(c2ccc3c(c2)OCCO3)C1 (configuration not stated)  0.74%
37. COc1ccccc1NC(=O)CSc1nnc(CNC(=O)c2ccccc2F)o1  1.36%
38. O=C(NCc1ccncc1)C(=O)NCc1ccco1  2.85%
39. Cc1ccc(NC(=O)Cn2cnc3c(OCc4ccccc4)ncnc32)cc1C  2.95%
40. C=CCN1C(=O)[C@@H](CC(=O)N2CCN(C(=O)OCC)CC2)[C@]2(C(=O)OCC)CCCCC/C=C/12  3.11%
41. CC(=O)O[C@@]1(C(C)=O)CCC2[C@H]3C=C(C)C4=CC(=O)CC[C@@]4(C)C3CC[C@]21C (some centres not stated)  3.66%
42. Cc1ccc(-n2c(SCC(=O)Nc3ccc(S(=O)(=O)Nc4nccs4)cc3)nnc2-c2ccncc2)cc1  3.85%
43. CC(C)CNc1cccc2c1S(=O)(=O)N(Cc1cn(Cc3ccccc3C(F)(F)F)nn1)Cc1ccccc1O2  3.92%
44. Cc1csc(NC(=O)CN2CCCCCC2)n1  4.1%
45. CCCCCN1CCCCC(NC(=O)C(C)CCC)C1=O (configuration not stated)  4.97%
46. O=C(CN1CCCc2ccccc21)NCc1ccc(F)cc1  5.12%
47. COC(=O)CC1CCc2cc(C)cc(C(CC(C)C)NC(=O)[C@H](CC(C)C)NC(=O)OCc3ccccc3)c2O1 (some centres not stated)  5.51%
48. C=CCN1[C@@H](Cc2ccccc2)COc2cccc(N3CCSCC3)c2S1(=O)=O  5.82%
49. Cc1ccc(-n2c(SCC(=O)N3c4ccccc4Sc4ccccc43)nnc2-c2ccncc2)cc1  6.33%
50. COCCCNC(=O)C[C@H]1C[C@@]2(C(=O)OC)C(=C[C@H](C(C)(C)C)O[C@@H]2C)N(Cc2ccc(Cl)cc2Cl)C1=O  6.74%
51. CCOC(=O)c1ccc(NC(=O)CCn2c(=O)oc3ccccc32)cc1  6.76%
52. Cc1c(CCC(=O)N[C@@H](CC(C)C)C(=O)O)c(=O)oc2c(C)c3oc4c(c3cc12)CCCC4  6.96%
53. COc1cc(C(=O)NCc2nnc(SCC(=O)c3ccc(Cl)cc3)o2)cc(OC)c1OC  7.38%
54. Cc1sc2nc(SCC(=O)c3ccc(O)c(O)c3)n(Cc3ccco3)c(=O)c2c1C  7.6%
55. CCOc1ccc(Oc2c(Cl)cnn(-c3ccc(C)cc3)c2=O)cc1  7.75%
56. C=CCn1c(SCC(N)=O)nnc1-c1ccccc1OC  9.3%
57. CCCNC(=O)Nc1ccc2c(c1)C(=O)N(C)[C@H]1CC[C@H](CC(=O)NCC3CCCCC3)O[C@@H]1CO2  9.56%
58. OC[C@@H]1CN(Cc2cccs2)C[C@H](n2cnc3c(Nc4ccccc4)ncnc32)O1  10.6%
59. COC(=O)[C@]12C[C@H](CC(=O)NCc3ccccc3)C(=O)N(CCc3ccc(OC)c(OC)c3)C1=C[C@H](C(C)(C)C)O[C@@H]2C  10.6%
60. O=C(COc1ncnc2ccccc12)NC(=O)NCc1ccccc1  11.2%
61. COc1ccc(-c2cc(-c3nnc(SCc4ccc([N+](=O)[O-])cc4)n3N)[nH]n2)cc1  11.7%
62. CC(C)(C)c1cc(C(=O)NN)n(Cc2ccc(Cl)cc2Cl)n1  12.5%
63. CCOC(=O)[C@]12CCCCC/C=C\1N(Cc1ccc(OC)cc1)C(=O)[C@H]2CC(=O)N1CCOCC1  13.5%
64. C=CCN1[C@H](CC(C)C)COc2cccc(N3CCCC3)c2S1(=O)=O  14.6%
65. Cc1cc(C(=O)COC(=O)CNC(=O)c2ccc(F)cc2)c(C)n1Cc1ccco1  22.8%

In the case of O=C(CN1C(=O)c2ccccc2S1(=O)=O)N1CCc2ccccc21, the inhibition was 57.8% (active).
With CN(c1cccc(NC(=O)c2ccc(CN3CCc4ccccc4C3)cc2)c1)S(C)(=O)=O the inhibition was 61.4% (active).
With N#CC(C#N)=CN=c1ccn(Cc2ccc(Cl)cc2Cl)cc1 the inhibition was 41.5% (active).
OC[C@@H]1CN(Cc2ccncc2)C[C@H](n2cnc3c(N4CCN(c5ccccc5)CC4)ncnc32)O1 was tested, and the inhibition was 65.7% (active).
For OC[C@@H]1CN(Cc2ccc(-c3ccccc3)cc2)C[C@H](n2cnc3c(NC4CCCC4)ncnc32)O1, the inhibition was 73.9% (active).
With CC[C@@H](C)[C@H](NC(=O)CCc1c(C)c2cc3c4c(oc3c(C)c2oc1=O)CCCC4)C(=O)O the inhibition was 39.7% (active).
CCC(=O)Nc1ccc(C(=O)CSc2nnc(CNc3ccc(Cl)cc3)o2)cc1OC was tested, and the inhibition was 42.1% (active).
In the case of Cc1ccc(Nc2nc(CSc3nnc(-c4ccncc4)n3-c3ccccc3C)cs2)cc1, the inhibition was 39.8% (active).
CCCCCCCCn1c2c(c(=N)c3c1CCC3)CCCC2 was tested, and the inhibition was 84.5% (active).
For Cc1ccc(NC(=O)C2CC(=O)N(c3ccc4c(c3)OCCO4)C2)cc1S(=O)(=O)N1CCCCCC1 (configuration not stated), the inhibition was 42.3% (active).
For O=C(Nc1cccc(S(=O)(=O)Nc2ccc(Cl)cc2)c1)c1ccc2c(c1)OCCO2, the inhibition was 50.8% (active).
Cc1ccsc1C(=O)OCC(=O)c1cc(C)n(CC2CCCO2)c1C (configuration not stated) was tested, and the inhibition was 87.1% (active).
With COc1cc(SC)ccc1C(=O)Nc1nc(C)cs1 the inhibition was 67.9% (active).
CCOC(=O)c1ccc(NC(=O)Cn2cnc3cc(C)c(C)cc32)cc1 was tested, and the inhibition was 59.5% (active).
For COc1ccc(C(=O)Nc2ccccc2C(=O)N/N=C/c2ccc(O)c(OC)c2)cc1, the inhibition was 77.1% (active).
In the case of c1coc(CNc2ncnc3ccccc23)c1, the inhibition was 53.6% (active).
With COc1ccc(CNc2ncnc3ccccc23)cc1 the inhibition was 56.7% (active).
